Hits are enriched below; roughly 5.1% of the tested compounds scored in any of these assays.
GRIN3A LBD mod = modulators (binders) of human NR3A ligand-binding domain | AID 1259313 | NR3A LBD differential scanning fluorimetry, Tm shift; 0% = protein alone, 100% = glycine-bound protein | Tm shift relative to glycine control, % at 25 µM | 340,000 compounds, 2.5% hits;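 active = melting temperature shift of at least 10% of the positive control shift, at one fixed dose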
CRFBP-R2 agonist = agonists of human CRF-binding protein/CRF-R2 receptor complex; HEK293 CRF-R2/CRF-BP, calcium dye fluorescence (FLIPR); percent of saturating CRF peptide response; AID 588473; activation, % at 13.2 µM; 350,000 compounds, 0.46% hits;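 active = activation of at least 50%, plus an integration ratio under a set limit after plate pattern correction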;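 note: plate controls were neutral control wells without compound for no effect and CRF at EC100 for full effect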
ANO1 activ = activates or potentiates the mouse TMEM16A chloride channel; 340,000 compounds, 0.3% hits; HEK293 TMEM16A/YFP-H148Q/I152L, iodide quench fluorescence; stronger effect = lower value; AID 623877; B-score at 10 µM;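 active = fluorescence-ratio B-score plate-corrected deviation score at least 3 library SD below zero, with starting fluorescence score within 5 deviations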;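 note: channel opened by trigger with iodide after compound preincubation; score built on the fluorescence ratio of max minus min over baseline; more negative score means more quench and so TMEM16A activation or potentiation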
Target sequence (Q8BHY3 whole entry, looked up): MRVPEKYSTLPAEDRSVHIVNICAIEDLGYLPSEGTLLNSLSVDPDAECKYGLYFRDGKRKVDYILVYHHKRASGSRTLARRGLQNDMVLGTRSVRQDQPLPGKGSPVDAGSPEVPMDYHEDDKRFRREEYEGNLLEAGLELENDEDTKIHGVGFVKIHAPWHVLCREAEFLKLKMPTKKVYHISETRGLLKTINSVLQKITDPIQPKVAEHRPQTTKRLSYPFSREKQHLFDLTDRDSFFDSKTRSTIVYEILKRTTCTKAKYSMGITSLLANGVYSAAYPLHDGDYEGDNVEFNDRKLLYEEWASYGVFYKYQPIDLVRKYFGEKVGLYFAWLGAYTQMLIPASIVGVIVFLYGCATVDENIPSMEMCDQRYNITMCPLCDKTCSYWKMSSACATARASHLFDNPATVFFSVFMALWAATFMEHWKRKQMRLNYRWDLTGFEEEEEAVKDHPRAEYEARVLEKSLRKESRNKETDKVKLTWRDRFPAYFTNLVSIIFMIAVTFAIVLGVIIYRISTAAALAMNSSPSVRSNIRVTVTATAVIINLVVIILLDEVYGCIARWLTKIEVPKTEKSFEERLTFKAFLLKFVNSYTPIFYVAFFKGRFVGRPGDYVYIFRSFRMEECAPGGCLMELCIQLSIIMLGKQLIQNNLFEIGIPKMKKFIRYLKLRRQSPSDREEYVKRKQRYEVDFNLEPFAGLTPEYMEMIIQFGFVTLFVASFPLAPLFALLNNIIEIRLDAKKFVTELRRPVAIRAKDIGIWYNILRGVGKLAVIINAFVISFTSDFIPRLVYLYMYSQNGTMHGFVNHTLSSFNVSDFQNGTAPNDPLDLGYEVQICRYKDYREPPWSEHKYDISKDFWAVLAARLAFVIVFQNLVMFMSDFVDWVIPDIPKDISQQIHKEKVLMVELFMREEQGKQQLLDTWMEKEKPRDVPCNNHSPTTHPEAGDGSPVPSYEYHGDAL
CRFBP-R2 block = blocks CRF-induced signaling of the CRF-BP/CRF-R2 complex; HEK293 CRF-R2/CRF-BP, CRF-induced calcium fluorescence; inhibition, % at 11.8 µM; 350,000 compounds, 0.59% hits;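 active = inhibition of the ligand-induced calcium signal above about 50% at the single tested concentration, limit read from the data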
MPTP block = inhibitors of mitochondrial permeability transition pore; AID 602449; inhibition, % at 10 µM; isolated mouse mitochondria, Ca2+ swelling absorbance, 30 min; 360,000 compounds, 1.4% hits;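 active = inhibition of 50% or more, scaled per plate between neutral and stimulator controls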;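 note: 0% = DMSO wells given calcium and 100% = 1 mM EGTA wells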
TMEM16A inh = blocks the mouse calcium-activated chloride channel TMEM16A; Q8BHY3; HEK293 TMEM16A/YFP iodide influx fluorescence, ionomycin; normalized B-score (activity score, 25-100; higher = stronger inhibition) at 10 µM; 310,000 compounds, 1.2% hits; AID 588511;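 active = ratio plate-corrected score three or more library SD toward inhibition, starting fluorescence score within five deviations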;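 note: score derived from kinetic fluorescence span divided by baseline fluorescence per well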
The depositor's hits bear a star; i = inactive; . = no result given.

SMILES	GRIN3A LBD mod	CRFBP-R2 agonist	ANO1 activ	CRFBP-R2 block	MPTP block	TMEM16A inh
O=C(N/N=C/c1cn(-c2ccccc2)nc1-c1cc2ccccc2o1)c1ccccc1Br	4.6	5.9	i	-2.1	3.1	i
CS(=O)(=O)N(Cc1nc(-c2ccc(F)cc2)no1)c1ccccc1Cl	-7.8	1.0	i	6.9	0.7	i
CN(CC(=O)Nc1ccccc1Cl)C(=O)COC(=O)c1cc(S(=O)(=O)N(C)C)ccc1N1CCCC1	0.7	-0.1	i	-24.9	-0.8	i
CCC(C)NC(=O)CSc1nc2ccccc2c(=O)n1CCCC(=O)NCC1CCCO1 (configuration not stated)	-6.0	-4.3	i	50.7*	1.7	i
Cc1cccc(C)c1OCC(=O)Nc1cccc(NC(=O)c2ccco2)c1	-9.0	2.2	i	4.8	0.6	100*
Cc1ccc(Oc2nc(C(F)(F)F)nc3ccccc23)cc1	-1.1	7.5	i	6.4	4.7	i
CC1(C)CC(=O)C=C(/C=C/c2ccccc2)C1	-0.6	0.3	i	3.5	-0.7	.
O=C(Cn1cnc2c(NCc3ccccc3)ncnc21)NCCCc1ccccc1	16.8*	-3.0	.	6.9	-2.0	.
O=c1[nH]cnc2c1nnn2C1OC(CO)C(O)C1O (configuration not stated)	.	.	.	.	-2.3	.
CCCOc1cccc(-c2nn(-c3ccccc3)cc2/C=C(\C#N)C(=O)NCCCn2ccnc2)c1	11.4*	7.2	i	-9.1	-0.4	i
CN(Cc1cccs1)C(=O)C1CC(=O)N(Cc2ccccc2)C1 (configuration not stated)	1.1	-3.5	i	-0.8	0.2	i
CC(=O)Nc1ccc(NC(=O)c2nc(S(=O)(=O)Cc3cccc(C)c3)ncc2Cl)cc1	4.5	-0.9	i	72.8*	3.8	i
C/C(=N\NC(=O)CCc1c[nH]c2ccccc12)c1ccc([N+](=O)[O-])cc1	22.1*	-2.1	i	-31.7	1.0	i
Cn1c(N)c(C(=O)CN2CCN(S(=O)(=O)c3ccccc3C#N)CC2)c(=O)n(C)c1=O	.	-1.5	.	-12.4	-1.0	.
CCN1C(=O)C(CC(=O)Nc2ccc(F)cc2)N(Cc2cccs2)C1=S (configuration not stated)	12.6*	0.1	i	-34.2	0.5	i
Cn1cccc1/C=C1\Cc2ccccc2C1=O	0.4	4.8	i	-12.7	3.4	i
CCOc1cc(C=C2C(=O)c3ccccc3C2=O)ccc1OCC(=O)Nc1ccc(C)cc1	13.7*	112.7*	i	-107.0	0.3	i
Cc1cc(C)cc(OCc2ccc(C(=O)N3N=C(C(F)F)CC3(O)C(F)F)o2)c1 (configuration not stated)	0.3	-0.2	i	25.9	2.2	i
COc1ccc(Cn2cc(CN3CC(N4CCSCC4)CS3(=O)=O)nn2)cc1 (configuration not stated)	.	.	.	.	-1.5	.
CN(CC(=O)Nc1nc2ccccc2s1)S(=O)(=O)c1ccc(Cl)cc1	-6.7	-0.7	i	-10.6	10.7	i
COc1ccc(-c2cc(=O)c3c(O)c(OC)c(O)cc3o2)cc1	12.3*	-0.8	i	5.2	-1.5	i
COc1ccc(-c2cccc(-c3cc(=O)oc4cc(OC)cc(OC)c34)c2)cc1	15.4*	2.4	i	-5.3	-2.0	.
CCn1c(=O)c(C(=O)Nc2nc3ccccc3[nH]2)c(O)c2ccccc21	-1.9	-1.0	-7.84*	8.3	5.4	i
COc1ccc(-c2ncccc2OC(=O)C23CC4CC(CC(C4)C2)C3)cc1	16.4*	1.2	i	6.1	1.2	i
O=C(O)CCSc1nc2ccc(Br)cc2[nH]1	12.5*	0.7	i	-6.0	1.9	i
SMILES	GRIN3A LBD mod	CRFBP-R2 agonist	ANO1 activ	CRFBP-R2 block	MPTP block	TMEM16A inh
CCN(c1cccc(C)c1)S(=O)(=O)c1cc2[nH]c(=O)c(=O)[nH]c2cc1C	.	.	.	.	-0.5	.
O=C(NC1CCCCC1)c1cccc2c1C(=O)c1ccc(N3CCC(Cc4ccccc4)CC3)cc1S2(=O)=O	-1.8	58.4*	i	-31.6	1.2	.
N#Cc1ccc(Nc2nc(-c3ccc(O)cc3O)cs2)cc1C(F)(F)F	22.7*	-4.3	i	1.3	23.8	.
CCOC(=O)COc1ccc(S(=O)(=O)Nc2ccc3c(c2)OCO3)cc1	13.7*	17.4	i	-6.9	-1.6	i
Cc1ccc(OCc2nnc(SCC(=O)N3CCOCC3)n2C)cc1	15.7*	-2.8	i	13.2	-0.1	i
Cc1cc(N/N=C/c2ccc(O)cc2O)nc(-n2nc(C)cc2C)n1	27.4*	-0.5	i	-32.3	2.5	i
COC(=O)C1=NN(C(=O)c2ccc(Br)cc2)C(O)(C(C)(C)C)C1 (configuration not stated)	-1.2	51.7*	i	17.3	2.3	.
CC(/C=C/c1ccccc1)=N/NC(=O)CNC(=O)c1ccc2c(c1)OCO2	-0.1	0.4	i	72.4*	2.9	i
CC(C)(C)OC(=O)NCCC(=O)N/N=C/c1cccc2cccnc12	0.2	0.2	i	6.7	1.2	i
CCN1CCc2c(sc(NC(=S)NC(=O)c3ccccc3)c2C#N)C1	0.0	28.8	i	-8.3	-0.8	i
CN1CCN(C2=Cc3ccccc3Sc3cc(F)c(Cl)cc32)CC1	4.3	16.6	i	-75.3	31.9	i
CCCc1ccc(C(=O)CCC(=O)NNC(=O)c2ccncc2)cc1	-19.3	1.1	i	-6.0	-1.0	i
Cc1ccc(C(C)C)c(OCC(=O)N/N=C/c2cccn2C)c1	-0.6	0.2	i	-0.3	6.3	i
O=C(CN1c2ccccc2Sc2ccccc21)NNC(=O)Nc1cccc(Cl)c1	18.4*	-1.2	i	4.2	38.4	i
O=C1CC(N(CCc2ccccc2)C(=S)Nc2ccccc2)C(=O)N1c1ccc(Br)cc1 (configuration not stated)	29.1*	9.8	i	-27.8	24.6	i
O=c1cc(-c2ccccc2)oc2ccc3ccccc3c12	.	2.8	.	-9.8	0.8	.
C[C@H](O)[C@@H]1C(=O)N2CCc3ccc(-c4ccccc4)cc3[C@@H]2C[C@@H]1N(C)C(=O)c1ccco1	.	1.7	.	-7.9	-1.3	.
COc1ccc2nc(SCC(=O)Nc3ccccc3)[nH]c2c1	17.2*	-1.3	i	-7.7	6.0	i
Cc1ccc(-c2ccc(=O)n(CC(=O)NCC3COCCO3)n2)cc1 (configuration not stated)	-1.8	3.3	i	-9.4	-1.6	i
CC1=C(C(=O)N(C(C)C)C(C)C)CC(CC(=O)NC2CC2)C(=O)N1Cc1ccc(F)cc1 (configuration not stated)	.	.	.	.	-0.4	.
COc1cc(C(F)(F)F)c(C(=O)N(C)Cc2cc(Cl)cc(Cl)c2)cn1	1.5	-1.5	i	-5.4	2.9	i

Assay outcomes deposited in PubChem by several laboratories.
